From PubChem BioAssay AID1159580 (chemical genetic matrix, 2015)
Several values for one entry are separate records, joined by “and”; a condition that tells them apart may be missing. Equal values may be shown once. Hit rate of the full screen: of about 5,500 compounds, about 2,000 (36%) were called active. About 18% were inconclusive and are not listed. Cut-off read from the data, not from the text of the source: active = normalized growth mostly below about 0.91 (no sharp cut-off); inconclusive = no clear call, values can overlap the other calls; inactive = mostly above about 0.92. The list shows a part of the results.

Test: chemical genetic growth profiling, strain panel (AID 1159580);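 note: tested at 20 µM; growth read once vehicle control cultures reached saturation at 30 °C; 1 = growth at the plate median or of vehicle wells; lower values mean less growth of the strain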
Settings: S. cerevisiae deletion strains, growth OD

Measured: normalized growth

CNCCC(Oc1ccc(C(F)(F)F)cc1)c1ccccc1 (stereo unspecified)
active: locus YDR137W, strain rgp1, hits give low values 1.2 [resistant]
inactive: locus YAL013W, strain DEP1, hits give low values 1 and 1.01 | locus YAL021C, strain ccr4, hits give low values 0.994 | locus YAL026C, strain drs2, hits give low values 0.991 | locus YAL030W, strain snc1, hits give low values 0.987 | locus YAL040C, strain CLN3, hits give low values 1.01 | locus YBL061C, strain skt5, hits give low values 0.986 | locus YBR009C, strain hhf1, hits give low values 0.99 | locus YBR021W, strain FUR4, hits give low values 0.967 | locus YBR023C, strain chs3, hits give low values 0.986 | locus YBR171W, strain sec66, hits give low values 0.991 | locus YBR229C, strain ROT2, hits give low values 1.01 | locus YBR231C, strain swc5, hits give low values 0.986 | locus YBR279W, strain paf1, hits give low values 0.985 | locus YCL011C, strain gbp2, hits give low values 0.991 | locus YCL016C, strain dcc1, hits give low values 0.995 | locus YCL029C, strain bik1, hits give low values 0.99 | locus YCL061C, strain MRC1 (second series), hits give low values 0.983 | locus YCL061C, strain MRC1, hits give low values 0.985 | locus YCL069W, strain vba3, hits give low values 0.998 | locus YCR088W, strain abp1, hits give low values 0.995 | locus YDL005C, strain med2, hits give low values 0.99 | locus YDL035C, strain GPR1, hits give low values 0.987 | locus YDL040C, strain nat1, hits give low values 0.985 | locus YDL074C, strain BRE1, hits give low values 0.993 | locus YDL101C, strain DUN1, hits give low values 1.02 | locus YDL134C, strain PPH21, hits give low values 1.01 | locus YDL185W, strain tfp1, hits give low values 1 | locus YDL192W, strain arf1, hits give low values 1 | locus YDR001C, strain nth1, hits give low values 0.998 | locus YDR069C, strain doa4, hits give low values 0.944 | locus YDR101C, strain arx1, hits give low values 0.987 | locus YDR150W, strain NUM1, hits give low values 1.01 | locus YDR159W, strain sac3, hits give low values 1 | locus YDR162C, strain NBP2, hits give low values 0.992 | locus YDR195W, strain ref2 0.995 | locus YDR297W, strain sur2, hits give low values 0.995 | locus YDR318W, strain mcm21, hits give low values 0.996 | locus YDR334W, strain swr1, hits give low values 0.987 | locus YDR335W, strain msn5, hits give low values 1 | locus YDR363W, strain ESC2, hits give low values 1.02 | locus YDR388W, hits give low values 0.93 | locus YDR392W, strain spt3, hits give low values 0.996 | locus YDR502C, strain sam2, hits give low values 0.991 | locus YEL003W, strain gim4, hits give low values 0.999 | locus YEL037C, strain rad23, hits give low values 0.993 | locus YEL061C, strain CIN8 (second series), hits give low values 0.998 | locus YEL061C, strain CIN8, hits give low values 1.01 | locus YER002W, strain NOP16, hits give low values 1 | locus YER015W, strain faa2, hits give low values 0.997 | locus YER016W, strain bim1, hits give low values 0.992 | locus YER110C, hits give low values 0.994 | locus YER111C, strain swi4, hits give low values 0.981 | locus YER155C, strain BEM2 (second series), hits give low values 1.01 | locus YER155C, strain BEM2, hits give low values 1.01 | locus YER167W, strain BCK2, hits give low values 1.01 | locus YFR010W, strain ubp6, hits give low values 0.972 | locus YGL078C, strain dbp3, hits give low values 0.99 | locus YGL086W, strain mad1, hits give low values 1 | locus YGL167C, strain pmr1, hits give low values 0.987 | locus YGL173C, strain kem1, hits give low values 0.982 | locus YGL227W, strain vid30, hits give low values 0.982 | locus YGL240W, strain doc1, hits give low values 0.975 | locus YGL248W, strain PDE1, hits give low values 1.02 | locus YGL253W, strain hxk2, hits give low values 0.977 | locus YGR078C, strain PAC10, hits give low values 0.948 and 0.983 | locus YGR135W, strain pre9, hits give low values 0.986 | locus YGR229C, strain SMI1, hits give low values 0.949 | locus YGR252W, strain gcn5, hits give low values 0.923 | locus YHR013C, strain ard1, hits give low values 0.922 | locus YHR027C, strain rpn1, hits give low values 0.991 | locus YHR030C, strain SLT2, hits give low values 1.01 and 1 | locus YHR079C, strain IRE1 (second series), hits give low values 0.997 | locus YHR079C, strain IRE1, hits give low values 1.03 | locus YHR094C, strain hxt1, hits give low values 1 | locus YHR129C, strain ARP1, hits give low values 1.02 | locus YHR142W, strain chs7, hits give low values 0.992 | locus YHR200W, strain rpn10, hits give low values 0.993 | locus YIL066C, strain RNR3, hits give low values 1.01 | locus YIL073C, strain SPO22, hits give low values 1.25 | locus YIL125W, strain kgd1, hits give low values 0.997 | locus YIR030C, strain dcg1, hits give low values 1 | locus YJL092W, strain hpr5, hits give low values 0.986 | locus YJL095W, strain BCK1 (second series), hits give low values 0.992 | locus YJL095W, strain BCK1, hits give low values 0.99 and 0.988 | locus YJL115W, strain asf1, hits give low values 0.993 | locus YJL129C, strain trk1, hits give low values 1.01 | locus YJL134W, strain LCB3, hits give low values 1 | locus YJL154C, strain vps35, hits give low values 1.01 | locus YJL164C, strain tpk1, hits give low values 0.987 | locus YJL166W, strain qcr8, hits give low values 0.99 | locus YJL168C, strain set2, hits give low values 0.993 | locus YJL187C, strain SWE1 (second series), hits give low values 1.02 | locus YJL187C, strain SWE1, hits give low values 0.986 | locus YJR043C, strain POL32, hits give low values 1 | locus YJR066W, strain TOR1, hits give low values 0.988
